This note sets out measurements from PubChem BioAssay (NCI).

Common to all, as to assay: NCI-60 one-dose screen, 48 h (100 = growth as untreated, 0 = no growth, -100 = all killed)
The test system of assay [1] is SK-MEL-2 melanoma. Conditions: 10 µM.
For assay [2], the system named is EKVX NSCLC. The conditions noted are these: 10 µM.
For assay [3], the system named is SN12C renal. The conditions noted are these: 10 µM.
Assay [4] deals with TK-10 renal. Conditions: 10 µM unless noted.
The test system of assay [5] is ACHN renal. The conditions noted are these: 10 µM.
For assay [6], the system named is CAKI-1 renal. Conditions: 10 µM.
Assay [7] has as its system A498 renal. Conditions: 10 µM.
For assay [8], the system named is CCRF-CEM leukemia. The conditions noted are these: 10 µM.
Assay [9] relates to MOLT-4 leukemia. Conditions: 10 µM.
Assay [10] has as its system RPMI-8226 leukemia. Conditions: 10 µM.
The test system of assay [11] is OVCAR-8 ovarian. The conditions noted are these: 10 µM.
Assay [12] has as its system OVCAR-5 ovarian. Conditions: 10 µM.
Assay [13] relates to OVCAR-4 ovarian. The conditions noted are these: 10 µM.
Assay [14] concerns SK-OV-3 ovarian. Conditions: 10 µM.
Assay [15] has as its system IGROV1 ovarian. The conditions noted are these: 10 µM.
For assay [16], the system named is OVCAR-3 ovarian. Conditions: 10 µM.
Assay [17] has as its system HS 578T breast. The conditions noted are these: 10 µM.
Assay [18] concerns NCI/ADR-RES ovarian. Conditions: 10 µM.
Assay [19] concerns SR leukemia. The conditions noted are these: 10 µM.

Compounds without any hit were thinned out: in the full panel of roughly 83,000, 20% have a hit.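 The test compound was applied at a single concentration to cells in 96-well plates for 48 hours, and percent growth was recorded.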 Unmarked numbers belong to inactive results. The source made the active and inactive calls. Rule for the calls: active = growth percent below 10; inactive = the rest.

`c1c(-c2cc(C3CC3)[nH]n2)n[nH]c1C1CC1`: the growth in assay [1] is 104%; in assay [2], 76.6%; in assay [3], 102%; in assay [4] it was 106%; in assay [5] it was 99.3%; in [6], 97.6%. Further, the growth in assay [7] is 97.6%; in assay [8], 67%; in [9], 95.2%; in [10], 105%; in assay [11], 102%; in assay [12], 93.6%. Moreover, the growth was 109% in [13]; 96.2% in assay [14]; 111% in assay [15]; 117% in [16]; 101% in assay [17]; 98.8% in [18].
As to `Cc1ccc(C)n1-c1ccsc1C(=O)NNC(=O)CCl`, the growth is 91.2% in assay [1]; 81.2% in [2]; 92.2% in [3]; 105% in assay [4]; 98.5% in [5]; 84.8% in assay [6]. Moreover, the growth in [7] is 104%; in assay [8] it was 61%; in assay [9], 92.9%; in assay [10], 84.4%; in [11], 106%; in [12], 111%. The growth in [13] is 93.5%; in assay [14], 95.2%; in assay [15] it was 103%; in assay [16], 93.2%; in assay [17], 92.7%; in assay [18], 98.5%.
With `OCCN(CCO)C(=S)S`, the growth in [1] is 121%; in [2], 96.3%; in assay [3], 102%; in [4], 110%; in assay [5], 109%; in assay [6], 93.1%. Further, the growth in [7] was 114%; in [8] it was 104%; in assay [9] it was 121%; in assay [10], 111%; in assay [11], 100%; in assay [12] it was 120%. The growth was 118% in assay [13]; 127% in [14]; 111% in assay [15]; 121% in assay [16]; 99.7% in assay [17]; 105% in assay [18].
Turning to `Cc1cc2nc(CC(=O)c3ccccc3)c(=O)[nH]c2cc1C`, the growth in [1] was 102%; in assay [2], 55.5%; in assay [3] it was 93.8%; in assay [4], 149%; in assay [5], 93.8%; in [6] it was 76.2%. For the same compound, the growth is 127% in [7]; 88.5% in assay [8]; 89% in assay [9]; 103% in assay [10]; 94.7% in assay [11]; 116% in [12]. Also, the growth in [13] was 102%; in [14] it was 102%; in assay [15], 91.9%; in assay [16], 109%; in assay [17] it was 73.8%; in [18], 94.6%.
On to `CC(C)OC(C(=O)O)c1ccccc1` (stereo unspecified), for which the growth was 110% in assay [1]; 108% in assay [2]; 93.5% in [3]; 98.4% in assay [4]; 97.2% in assay [5]; 101% in assay [6]. Besides, the growth is 107% in assay [7]; 91.9% in assay [8]; 125% in assay [19]; 105% in [10]; 109% in assay [11]; 97.1% in assay [12]. The growth in assay [13] was 96.2%; in [14] it was 100%; in assay [15] it was 124%; in assay [16], 110%; in [17] it was 112%; in assay [18], 104%.
As for `O=[N+]([O-])c1ccc(S(=O)(=O)NN=C2CCCCC2)cc1`, the growth is 147% in assay [1]; 104% in assay [2]; 103% in assay [3]; 128% in [4]; 100% in assay [5]; 92.5% in assay [6]. For the same compound, the growth in assay [7] is 123%; in assay [9] it was 98.7%; in [19], 96.9%; in assay [10], 110%; in assay [11] it was 101%; in assay [12], 114%. The growth in assay [13] was 99.5%; in [14] it was 100%; in assay [15] it was 103%; in assay [16], 114%; in [17], 141%; in [18], 115%.
Take `CN(C)CCN(C)CC(C)(C)C(=O)/C=C/c1ccc(Cl)cc1`: the growth in assay [1] is -25.6% (active); in assay [2], -19.1% (active); in assay [3], 2.97% (active); in assay [4], 0.991% (active); in assay [5] it was -27.3% (active); in assay [6], 8.74% (active). Besides, the growth was 10.4% in assay [7]; -9.31% (active) in assay [8]; -14.7% (active) in assay [9]; -24.1% (active) in [10]; -35.4% (active) in assay [11]; 3.63% (active) in assay [12]. In addition, the growth was 7.86% (active) in assay [13]; 5.56% (active) in assay [14]; 15.6% in assay [15]; 10.4% in [16]; -4.14% (active) in assay [17]; -36.1% (active) in assay [18].
`Cc1ccc(Cl)cc1N1C(=O)CC(Sc2ccccc2N)C1=O` (stereo unspecified): the growth in assay [1] is 107%; in assay [2], 104%; in [3] it was 96.8%; in assay [4], 114%; in assay [5], 94.2%; in [7], 103%. Moreover, the growth in assay [8] was 93.8%; in assay [9], 74.7%; in assay [19] it was 101%; in [10], 91.3%; in assay [11] it was 87.8%; in [12], 105%. Besides, the growth in assay [13] is 101%; in assay [14], 102%; in [16] it was 106%; in assay [17], 103%; in assay [18] it was 101%.
In the case of `CCCCCCCCOC(=O)c1ccccn1`, the growth is 103% in [1]; 107% in assay [2]; 96.4% in [3]; 102% in [4]; 103% in assay [5]; 111% in assay [6]. The growth in assay [7] was 104%; in assay [9], 116%; in assay [19], 125%; in assay [10] it was 101%; in [11], 103%; in [12] it was 95%. The growth in [13] is 104%; in assay [14], 95.2%; in assay [15] it was 103%; in assay [16], 110%; in [17], 106%; in assay [18] it was 98.8%.
